# CBX7 AlphaScr: inhibitors of human CBX7 binding to H3K27me3 peptide; AlphaScreen His6-CBX7 / biotin-H3K27me3 peptide binding; active compounds read low; normalised signal (fraction of DMSO) (no concentration beside the values); hit rate 1.1% among 66,000; AID 1224903; in the data active = normalised signal below about 0.5
# Target sequence (O95931 whole entry, looked up): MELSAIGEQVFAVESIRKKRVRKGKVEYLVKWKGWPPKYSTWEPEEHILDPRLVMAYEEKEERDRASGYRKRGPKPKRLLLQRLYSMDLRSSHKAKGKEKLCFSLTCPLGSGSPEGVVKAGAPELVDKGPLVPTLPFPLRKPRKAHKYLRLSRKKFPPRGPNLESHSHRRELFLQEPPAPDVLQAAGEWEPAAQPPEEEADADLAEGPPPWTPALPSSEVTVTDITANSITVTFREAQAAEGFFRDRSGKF
# Hits are given with their value; n = inactive; ! = a repeat was not active. The full list was thinned out, with hits kept by preference.
SMILES,CBX7 AlphaScr
CCN(CC)CCCNC(=O)C1CCN(c2nnc(-n3cccc3)s2)CC1,n
CC1CCCCC1NC(=O)c1ccc2c(c1)N(Cc1cccc(Cl)c1)C(=O)CS2 (configuration not stated),n
Cc1nc(N2CCN(c3ccccc3F)CC2)c2c(C)c(C)sc2n1,n
Cc1ccc(Nc2c(-c3cccnc3)nc3ccc(C)cn23)cc1,n
O=C(CC1(O)C(=O)N(CCc2ccccc2)c2ccccc21)c1ccccc1 (configuration not stated),n
Nc1nonc1-c1noc(-c2cc(Br)ccc2OCc2ccccc2Cl)n1,n
CCOCCCNC(=O)c1cc(-c2cccs2)nc2ccccc12,n
COC(=O)c1c[nH]n2c(=O)c(Cc3ccccc3C)c(C)nc12,n
COc1cc(/C=C/c2cc(C(F)(F)F)[nH]c(=O)n2)ccc1OCc1ccccc1F,n
Oc1ccc(-c2nc(-c3ccccc3)c(-c3ccc(Oc4ccccc4)cc3)[nH]2)cc1O,0.45
Cc1ccc(S(=O)(=O)N2CC=C(C(=O)Nc3ccc(C)cc3C)CC2)cc1,n
c1ccc(-c2nc(-c3cccnc3)[nH]c2-c2ccccc2)cc1,0.308!
C=CCc1ccccc1OCC(O)CN1CCC(C)CC1 (configuration not stated),n
COC(=O)c1ccc(OCC(O)Cn2cnc3cc(C)c(C)cc32)cc1 (configuration not stated),n
CCCN1CCCc2cc(CN(C(=O)Nc3ccc(Cl)c(Cl)c3)C(C)CC)ccc21 (configuration not stated),n
CCOCCCNC(=O)c1c[nH]c2ccc(S(=O)(=O)N(C)c3ccc(C)c(C)c3)cc2c1=O,n
Cc1ccc(Nc2nc(-c3ccccc3)cs2)cc1Cl,n
CCCCOc1ccc(C(=O)N(Cc2ccccc2Cl)C2CCS(=O)(=O)C2)cc1 (configuration not stated),n
CCN(CCNC(=O)c1cc(-c2cccnc2)nc2ccccc12)c1ccccc1,0.47
CC(C)C(=O)N1CC(=O)Nc2ccc(F)cc2C1c1ccccc1 (configuration not stated),n
CCOC(=O)c1cnc2ccc(OC)cc2c1Nc1ccc(OC(F)(F)Cl)cc1,n
CCc1ccc2oc(-c3cccc(NC(=O)c4ccc(C)cc4)c3)nc2c1,n
O=C(Cn1c(-c2ccccc2F)nc2ccccc2c1=O)Nc1ccc(F)cc1F,n
O=C(NCc1ccccn1)c1cc2c(s1)-c1ccccc1OC2,n
COc1ccc(S(=O)(=O)Nc2ccccc2Cl)c2cccnc12,n
SMILES,CBX7 AlphaScr
CC1CCN(CCCNC(=O)C2(S(=O)(=O)c3ccc(Cl)cc3)CC2)CC1,n
COc1ccc(-c2nc3ncccn3c2Nc2ccc(C)cc2)cc1,n
Fc1cccc(CSc2nc3ccncc3n2Cc2c(F)cccc2Cl)c1,n
COc1ccc(C(CC(=O)c2ccco2)Sc2cccc3cccnc23)cc1OC (configuration not stated),0.00504
COc1ccc(NCC(O)Cn2c(C)c(C)c3ccccc32)cc1 (configuration not stated),n
CCC(=O)Nc1nc(C)c(-c2csc(Nc3ccc(C(=O)O)cc3)n2)s1,0.088!
CCCN(CCC)S(=O)(=O)c1ccc2c(c1)N(CC(=O)NCC1CCCO1)C(=O)CS2 (configuration not stated),n
CCc1ccc(NC(=O)N(C2CCCCCC2)C2CCN(C(C)=O)CC2)cc1,n
CCOC(=O)CNC(=O)c1cc2c(n(-c3ccc(C)cc3)c1=O)CC(C)(C)CC2=O,n
COCCN1Cc2cccc(C(=O)Nc3ccc(OC)cc3OC)c2C1=O,n
Cc1ccc(OCCCn2cnc3cc(C)c(C)cc32)cc1,n
Cc1cc(C)n(-c2nc3ccccc3nc2Nc2ccc(N3CCCCC3)cc2)n1,0.42

# High-throughput results (PubChem)
